According to PubChem BioAssay (NCATS):
Results filed as inconclusive are left out. Activity calls are given as the source filed them. Unless noted, the call rests on the fitted dose curve; in most records, active means well fitted curve in the direction sought with a large enough effect; inconclusive means small, poorly fitted or top-dose-only effect, or another doubt; inactive means no such curve, though single readings can be large; an effect the other way counts as inactive or inconclusive.

What was measured:
Furin (Homo sapiens) = Furin (Homo sapiens) (UniProt P09958); assay: Furin counterscreen qHTS for Zika virus inhibitors (AID 1347149); further: nearly all actives have a fitted effect of over 70% in size; further: potency means the concentration at half of the fitted maximal effect;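 on activity change, negative = inhibition: purified recombinant full-length human furin enzyme at 5 nM; fluorescence gain from furin cutting a BOC-RVRR-AMC peptide substrate over 15 min; top concentration of the series differs between compounds; plate controls were no-inhibitor control for no effect and no-enzyme control for full effect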
Furin (Homo sapiens), sequence (P09958 whole entry, looked up): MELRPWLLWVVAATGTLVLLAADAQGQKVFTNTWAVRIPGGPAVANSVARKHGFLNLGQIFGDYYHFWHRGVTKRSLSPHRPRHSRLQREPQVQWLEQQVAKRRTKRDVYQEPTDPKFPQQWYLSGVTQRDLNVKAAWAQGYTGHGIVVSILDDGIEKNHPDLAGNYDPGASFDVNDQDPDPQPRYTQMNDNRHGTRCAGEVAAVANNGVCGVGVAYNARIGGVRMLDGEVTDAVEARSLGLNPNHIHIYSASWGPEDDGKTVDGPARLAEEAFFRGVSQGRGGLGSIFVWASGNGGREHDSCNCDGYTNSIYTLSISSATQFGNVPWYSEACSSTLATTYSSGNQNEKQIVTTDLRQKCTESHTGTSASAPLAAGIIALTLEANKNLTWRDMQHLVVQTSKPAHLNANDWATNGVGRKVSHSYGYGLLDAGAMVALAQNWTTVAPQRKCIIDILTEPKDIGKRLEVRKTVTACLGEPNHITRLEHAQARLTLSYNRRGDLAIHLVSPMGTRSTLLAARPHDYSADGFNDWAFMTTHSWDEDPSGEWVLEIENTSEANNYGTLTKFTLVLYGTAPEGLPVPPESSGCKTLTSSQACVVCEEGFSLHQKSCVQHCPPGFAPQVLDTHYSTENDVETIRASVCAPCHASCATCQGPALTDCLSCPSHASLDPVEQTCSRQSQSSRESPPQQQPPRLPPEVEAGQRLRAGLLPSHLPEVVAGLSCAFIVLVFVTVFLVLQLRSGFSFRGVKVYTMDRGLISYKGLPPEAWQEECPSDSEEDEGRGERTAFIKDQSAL
In short: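 Counterscreen measures cleavage of 2 microM BOC-RVRR-AMC, below its ~15 microM Km, by 5 nM full-length human furin at pH 7.0 after a 15-min compound preincubation. Inhibition derives from the 15-min fluorescence increase at 37C.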

[1] = Vero cells viability qHTS for Zika virus inhibitors (AID 1347167); further: on the % scale 0 is the no-effect control and ±100 the full control effect
In short: (§1)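 To flag cytotoxic protease inhibitors, viability is measured by ATP-dependent luminescence (CellTiter Glo) after cells attached overnight receive compound for 24 to 48 hours in DMEM with 4% FBS.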

[2] = HepG2 cells viability qHTS for Zika virus inhibitors (AID 1347168); further: on the % scale 0 is the no-effect control and ±100 the full control effect
In short: as §1

AS120 = assay: qHTS profiling for inhibitors of Plasmodium falciparum proliferation (AID 504749); further: nearly all actives have a fitted effect of over 60% in size; further: potency means the concentration at half of the fitted maximal effect; details: P. falciparum in erythrocytes, SYBR Green DNA, 72 h; series mostly up to 28.7 µM
In short: (§2)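 Quantitative HTS: compounds pinned into medium, infected erythrocytes added (0.3% parasitemia, 2.5% hematocrit), 72 h culture at 37 C under 5% CO2. Saponin/Triton lysis with SYBR Green I, overnight RT, then fluorescence read.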

ATS189 = assay: as above; details: P. falciparum in erythrocytes, SYBR Green DNA, 72 h; series mostly up to 28.7 µM
In short: as §2

CP191 = assay: as above; details: P. falciparum in erythrocytes, SYBR Green DNA, 72 h; series mostly up to 28.7 µM
In short: as §2

CP192 = assay: as above; details: P. falciparum in erythrocytes, SYBR Green DNA, 72 h; series mostly up to 28.7 µM
In short: as §2

CP194 = assay: as above; details: P. falciparum in erythrocytes, SYBR Green DNA, 72 h; series mostly up to 28.7 µM
In short: as §2

CP203 = assay: as above; details: P. falciparum in erythrocytes, SYBR Green DNA, 72 h; series mostly up to 28.7 µM
In short: as §2

CP247 = assay: as above; details: P. falciparum in erythrocytes, SYBR Green DNA, 72 h; series mostly up to 28.7 µM
In short: as §2

DFO2036 = assay: as above; details: P. falciparum in erythrocytes, SYBR Green DNA, 72 h; series mostly up to 28.7 µM
In short: as §2

DIV14 = assay: as above; details: P. falciparum in erythrocytes, SYBR Green DNA, 72 h; series mostly up to 28.7 µM
In short: as §2

DIV17 = assay: as above; details: P. falciparum in erythrocytes, SYBR Green DNA, 72 h; series mostly up to 28.7 µM
In short: as §2

FAB9 = assay: as above; details: P. falciparum in erythrocytes, SYBR Green DNA, 72 h; series mostly up to 28.7 µM
In short: as §2

ICS = assay: as above; details: P. falciparum in erythrocytes, SYBR Green DNA, 72 h; series mostly up to 28.7 µM
In short: as §2

PC49 = assay: as above; details: P. falciparum in erythrocytes, SYBR Green DNA, 72 h; series mostly up to 28.7 µM
In short: as §2

SC27B = assay: as above; details: P. falciparum in erythrocytes, SYBR Green DNA, 72 h; series mostly up to 28.7 µM
In short: as §2

[3] = Confirmation and Secondary Assay for Modulators of Hemoglobin Beta Chain Splicing at IVS2 654 locus (AID 910);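 further: per-well total GFP intensity by laser scanning cytometry after 2-day treatment; % of control where 0% means no effect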
In short: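 HeLa cells stably carrying EGFP interrupted by mutant beta-globin IVS2-654 intron (CMV-driven) were treated with compound for 2 days at 37C; corrected splicing was scored as total peak GFP intensity per well (488 nm excitation, 500-520 nm emission).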

[4] = Confirmation and Secondary Assay for Modulators of Hemoglobin Beta Chain Splicing at IVS2 705 locus (AID 930);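 further: HeLa cells stably expressing the EGFP-705 splicing reporter; GFP fluorescence per well restored by corrected splicing of the IVS2-705 intron in EGFP; % of control where 0% means no effect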
In short: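 Fluorescence gain (488 nm laser, 500-520 nm PMT) reflects restored correct splicing of a mutant IVS2-705 intron inside EGFP in stably transfected HeLa cells after 2-day compound treatment.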

[5] = AP1 Signaling Pathway (AID 357; active means well fitted curve in either direction with a large enough effect, not every such curve was filed as active;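 further: ME-180 reporter cells stimulated with EGF at its EC50 level; on the % scale 0 is the no-effect control and ±100 the full control effect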); details: ME-180 (cervical carcinoma) AP-1-bla reporter, EGF-induced, beta-lactamase ratio, 5 h
In short: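 Cells are seeded overnight, exposed to compound titrations and an EC50 level of EGF for 5 hours at 37 °C, then loaded with CCF4 dye for 2.5 hours. Beta-lactamase activity under the AP-1 element is read as a blue/green ratio.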

CC[C@H](C)[C@H]1O[C@]2(CC[C@@H]1C)C[C@@H]1C[C@@H](C/C=C(\C)[C@@H](O[C@H]3C[C@H](OC)[C@@H](O[C@H]4C[C@H](OC)[C@@H](O)[C@H](C)O4)[C@H](C)O3)[C@@H](C)/C=C/C=C3\CO[C@@H]4[C@H](O)C(C)=C[C@@H](C(=O)O1)[C@]34O)O2
inactive: Potency (Furin (Homo sapiens)) | Potency [1] | Potency [2]

O=C(CC1NCCC[C@H]1O)Cn1cnc2cc(Br)c(Cl)cc2c1=O (stereo partly specified)
active: Potency (AS120) 2 µM | Potency (ATS189) 4.47 µM | Potency (CP191) 2.82 µM | Potency (CP192) 3.38 µM | Potency (CP194) 4.78 µM | Potency (CP203) 3.38 µM | Potency (CP247) 2.24 µM | Potency (DFO2036) 2.82 µM | Potency (DIV14) 3.01 µM | Potency (DIV17) 3.38 µM | Potency (FAB9) 1 µM | Potency (ICS) 1.12 µM | Potency (PC49) 1.78 µM | Potency (SC27B) 11.2 µM

CCCCC(=O)N(Cc1ccc(-c2ccccc2-c2nn[nH]n2)cc1)C(C(=O)O)C(C)C (stereo unspecified)
inactive: outcome [3] | outcome [4] | Potency (AS120) | Potency (CP192) | Potency (CP194) | Potency (CP203) | Potency (CP247) | Potency (DFO2036) | Potency (FAB9) | Potency (PC49) | Potency (SC27B)
active: Potency (ICS) 7.94 µM

O=C(O)c1ccc(O)c2ncc(N3CCCN(CCc4cccc5ccccc45)CC3)cc12
inactive: Potency [1] | Potency [2]
active: Potency (Furin (Homo sapiens)) 49.4 µM

CN1CCN(CCC=C2c3ccccc3Sc3ccc(S(=O)(=O)N(C)C)cc32)CC1
inactive: activity change, negative = inhibition ([5]; at 38 µM (top of the series)) 18.8% | outcome [3] | outcome [4] | Potency (FAB9)
active: Potency (ATS189) 8.91 µM | Potency (CP191) 12.6 µM | Potency (DIV14) 8.49 µM | Potency (DIV17) 9.53 µM | Potency (ICS) 7.94 µM | Potency (SC27B) 11.2 µM

CCOC(=O)CCC(=O)O[C@H]1[C@H](O[C@@H]2[C@@H](C)[C@H](O[C@H]3C[C@@](C)(OC)[C@@H](O)[C@H](C)O3)[C@@H](C)C(=O)O[C@H](CC)[C@@](C)(O)[C@H](O)[C@@H](C)C(=O)[C@H](C)C[C@@]2(C)O)O[C@H](C)C[C@@H]1N(C)C
inactive: activity change, negative = inhibition ([5]; at 17.2 µM (top of the series)) -0.678%

Nc1ncnc2c1c(I)cn2C1OC(CO)C(O)C1O (stereo unspecified)
inactive: outcome [3] | outcome [4]

CC(C)=CCC/C(C)=C/CC/C(C)=C/CSc1ccccc1C(=O)O
inactive: activity change, negative = inhibition ([5]; at 38 µM (top of the series)) 14.1%
